Each structure is given as a SMILES string. About 79,000 compounds went through this panel and 15% of them were active in at least one assay; those are over-represented in the sample as a whole. Unmarked numbers belong to inactive results. Activity calls are given as the source filed them. Rule as the data show it: active = growth inhibition above about 70%; inactive = the rest.

The assay in a line: NCI Yeast Anticancer Drug Screen. Data for the sgs1 strain (AID 173).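 Also: 0% = growth of vehicle-only control cultures.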 Conditions: S. cerevisiae sgs1 mutant, stronger effect = higher value. As to the method: Growth inhibition of yeast strains with defined genetic alterations is measured as a screen for potential anti-cancer activity. Selected strains with alterations in DNA damage repair or cell cycle control were exposed to compounds and growth inhibition was measured relative to vehicle treated controls. The strain used in this assay is sgs1

Consider `O=C(COC(=O)c1ccccc1)c1ccc(Br)cc1`, for which the growth inhibition is, setting by setting: (at 1.2 µM) -12%; (at 3.7 µM) 10%; (at 11.0 µM) 90% (active); (at 33.0 µM) 99% (active); (at 100.0 µM) 99% (active).
With `O=C1C(Br)=C(c2ccccc2)O/C1=C/C(=O)c1ccc(Br)cc1`, the growth inhibition is 1% (at 1.2 µM); 5% (at 3.7 µM); 15% (at 11.0 µM); 37% (at 33.0 µM); 94% (active) (at 100.0 µM).
For `Cc1nc(Nc2ccccc2[N+](=O)[O-])sc1C(=O)CC(=O)C(=O)Nc1c(C(C)C)cccc1C(C)C`, the growth inhibition runs as follows: (at 1.2 µM) 2%; (at 3.7 µM) 4%; (at 11.0 µM) 2%; (at 33.0 µM) 7%; (at 100.0 µM) 6%.
`C[Si](C)(C)/C=C/CCNC(C#N)c1ccccc1` (stereo not given): the growth inhibition reads like this: (at 1.2 µM) -19%; (at 3.7 µM) -15%; (at 11.0 µM) 42%; (at 33.0 µM) 31%; (at 100.0 µM) 94% (active).
The like results for `CN(CCN(C)Cc1ccccc1)Cc1ccccc1` were, in that order, -6%, -10%, -10%, 10% and 30%.
The like results for `Cc1cccc[n+]1C1CCc2c(ccc3ccccc23)C1=O` (stereo not given) were, in that order, -14%, -6%, -26%, -5% and 69%.
The like results for `Cc1cc2c(cc1C)[n+]([O-])c(-c1nc3ccccc3s1)c(N)[n+]2[O-]` were, in that order, 10%, 21%, 24%, 39% and 79% (active).
On to `O=P(NC1CCCCC1)(OCc1ccccc1)OCc1ccccc1`, for which the growth inhibition was 0% (at 1.2 µM); -1% (at 3.7 µM); 0% (at 11.0 µM); 9% (at 33.0 µM); 17% (at 100.0 µM).

The values are drawn from PubChem BioAssay (NCI).
